Holding throughout (assay): NCI-60 one-dose screen, 48 h (100 = growth as untreated, 0 = no growth, -100 = all killed)
What all share (settings): 10 µM unless noted

Experiment [1] concerns NCI-H23 lung.
Experiment [2] has as its system NCI-H226 lung.
Experiment [3] concerns NCI-H322M lung.
Experiment [4] relates to HOP-62 NSCLC.
For experiment [5], the system named is NCI-H460 lung.
For experiment [6], the system named is HOP-92 NSCLC.
The test system of experiment [7] is A549/ATCC NSCLC.
Experiment [8] has as its system 786-0 renal.
For experiment [9], the system named is COLO 205 colon.
The test system of experiment [10] is DU-145 prostate.
In experiment [11] the test system is K-562 leukemia.
The subject of experiment [12] is MALME-3M melanoma.
The test system of experiment [13] is MDA-MB-231 breast.
The test system of experiment [14] is RXF 393 renal.
Experiment [15] deals with SF-268 CNS.
In experiment [16] the test system is SF-295 CNS.
Experiment [17] has as its system SF-539 CNS.
Experiment [18] has as its system UACC-257 melanoma.
The subject of experiment [19] is M14 melanoma.
In experiment [20] the test system is NCI-H522 lung.

About 83,000 compounds went through this panel and 20% of them were active in at least one assay; those are over-represented in the sample as a whole.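 Compound tested at a single concentration for 48 hours in 96-well plates; a percent growth value below 10 was scored as active.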 A number with no mark means an inactive call. Calls of active or inactive are those of the source.

For `C#CCN(C)CCCOc1ccc(NCc2ccc(C(=O)NO)cc2)cc1Cl`, the growth in experiment [1] is 21.3%; in [2], 46.6%; in experiment [3], 31.8%; in experiment [4] it was 24.8%; in [5] it was 24.8%; in experiment [6] it was -5.78% (active). Also, the growth in experiment [7] was 20%; in experiment [8] it was 38.9%; in experiment [9] it was 3.71% (active); in experiment [10], 25.7%; in experiment [11], 15.5%; in experiment [12] it was 16.9%. In addition, the growth in [13] is 35.8%; in experiment [14], -3.35% (active); in experiment [15], 30.3%; in experiment [16], 0.985% (active); in [17], 23.9%; in experiment [18] it was 10.3%. Moreover, the growth in experiment [19] is 29%.
Regarding `CN1CCN(Cc2ccc(NC(=O)c3cncc(C#Cc4cnc5ccc(N)nn45)c3)cc2C(F)(F)F)CC1`, the growth is 4.35% (active) in [1]; 17.2% in [2]; 12.4% in [3]; -1.79% (active) in [4]; 14.9% in experiment [5]; -22.7% (active) in [6]. The growth is 12.5% in experiment [20]; 38.2% in experiment [7]; 50.1% in [8]; 17.7% in [10]; 6.78% (active) in [11]; -36.6% (active) in experiment [12]. Besides, the growth in experiment [13] is 2.36% (active); in experiment [14], -9.41% (active); in [15] it was 6.31% (active); in experiment [16], 53.8%; in [17], 3.36% (active); in experiment [18] it was 55.3%. The growth in [19] is -1.8% (active).
Take `COc1cc(C(=O)c2cc(C(C)=O)c3ccc(C)cn23)cc(OC)c1OC`: the growth was 48.9% in experiment [1]; 66.3% in experiment [2]; 66% in experiment [3]; 52.4% in experiment [4]; 15.9% in experiment [5]; 97% in experiment [6]. Further, the growth in experiment [7] was 46.7%; in experiment [8], 50.5%; in [9] it was 39.8%; in experiment [10] it was 66.9%; in [11], 19.2%; in experiment [12] it was 43.9%. In addition, the growth was 55.2% in experiment [13]; 58.6% in [14]; 61.3% in [15]; 7.71% (active) in experiment [16]; 34.7% in experiment [17]; 76.7% in experiment [18]. In addition, the growth in experiment [19] was 16.1%.
Take `CN1CCN(c2ccc(Nc3nc(NCCCNS(=O)(=O)c4ccc(Cl)cc4)c4sccc4n3)cc2)CC1`: the growth in experiment [1] is 65%; in [2] it was 99.6%; in experiment [3] it was 33.7%; in [4], 52.5%; in [5], 7.38% (active); in experiment [6] it was 49.4%. Moreover, the growth in experiment [7] was 21.9%; in [8], -43.2% (active); in experiment [9], -38.3% (active); in experiment [10] it was 30.8%; in experiment [11] it was 12.5%; in experiment [12] it was -88.4% (active). Also, the growth in experiment [13] is 9.29% (active); in [14], -76.7% (active); in experiment [15], 5.08% (active); in [16] it was -68.5% (active); in experiment [17] it was -85.3% (active); in experiment [18], -80.2% (active). In experiment [19], the growth is -60.4% (active).
`CCOC(=O)c1c(NCC(=O)Nc2cccc([N+](=O)[O-])c2)sc(C(C)=O)c1C`: the growth in experiment [1] is -40.7% (active); in experiment [2] it was -61.3% (active); in experiment [3] it was 95%; in [4] it was 7.61% (active); in experiment [5], -29% (active); in experiment [6] it was -24.7% (active). The growth in experiment [7] is -13.5% (active); in experiment [8] it was -15% (active); in [9], -42.9% (active); in experiment [10], -13.9% (active); in experiment [11], 8.15% (active); in experiment [12] it was -21.8% (active). The growth was 10.3% in experiment [13]; -86.5% (active) in experiment [14]; -17.6% (active) in experiment [15]; -11.7% (active) in experiment [16]; -28.8% (active) in experiment [17]; -11.9% (active) in [18]. Besides, the growth in experiment [19] was -81.7% (active).
Regarding `NC(=O)n1c(=O)n(-c2cccc(C(F)(F)F)c2)c(=O)c2cc(-c3ccc(F)cc3F)ccc21`, the growth is -6% (active) in experiment [1]; 13.2% in [2]; 0.936% (active) in [3]; -9.38% (active) in [4]; 4.55% (active) in [5]; -36.3% (active) in experiment [6]. The growth in experiment [7] is 4.69% (active); in experiment [8], 45%; in experiment [9], 87.5%; in experiment [10], 23.3%; in experiment [11] it was 5.61% (active); in [12], -18.8% (active). Further, the growth in experiment [13] was -24% (active); in experiment [14], -2.52% (active); in experiment [15], 16.6%; in [16], -10.1% (active); in experiment [17] it was 15.5%; in [18] it was -13.5% (active). Besides, in [19], the growth was 11.1%.
As to `CCC(=C(c1ccc(OCCN2CCCCCC2)cc1)c1ccc(OCCN2CCCCCC2)cc1)c1ccc(Cl)cc1`, the growth in experiment [1] is 19.4%; in experiment [2], 52.1%; in [3], 18%; in experiment [4] it was 58.2%; in [5], -39.7% (active); in experiment [6], 32.3%. Also, the growth was -21.3% (active) in experiment [7]; -81.1% (active) in experiment [8]; -57.7% (active) in experiment [9]; 39.4% in [10]; -32.8% (active) in [11]; -55.4% (active) in [12]. Besides, the growth is 33.6% in experiment [13]; -72.3% (active) in experiment [14]; 56% in experiment [15]; -77.3% (active) in experiment [16]; -79.6% (active) in experiment [17]; -55.8% (active) in experiment [18]. In addition, the growth in experiment [19] was -74.4% (active).
As to `COC(=O)c1cccc(NC2=C(Cl)C(=O)c3nc(C)ccc3C2=O)c1`, the growth is 53.1% in experiment [1]; 87% in [2]; 103% in [3]; 113% in [4]; 101% in [5]; 121% in experiment [6]. For the same compound, the growth in [7] is 102%; in experiment [8], 98.2%; in experiment [9] it was 116%; in experiment [10], 105%; in experiment [11] it was 6.34% (active); in experiment [12], 87.5%. Besides, the growth is 62.6% in [13]; 59.7% in experiment [14]; 99.5% in experiment [15]; 107% in [16]; 111% in experiment [17]; 62% in experiment [18]. Further, in experiment [19], the growth was 98.3%.
